Results: PubChem BioAssay (NCATS)
Records with an inconclusive call do not appear. Active and inactive are the calls of the source. Unless noted, calls follow the shape of the dose curve; as a rule, active = well fitted curve in the direction sought with a large enough effect; inconclusive = small, poorly fitted or top-dose-only effect, or another doubt; inactive = no such curve, though single readings can be large; an effect the other way counts as inactive or inconclusive.

Experiments:
[1] = AP1 Signaling Pathway (AID 357; active = well fitted curve in either direction with a large enough effect, not every such curve was filed as active; also: % is scaled to controls: 0 for no effect and ±100 for the full control effect); conditions: ME-180 AP-1-bla reporter, EGF-induced, beta-lactamase ratio, 5 h; at 7.69 µM (top of the series) unless noted
How it was run: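 Titration-series screen for positive or negative modulators of EC50 EGF-induced signaling in ME-180 cells carrying an AP-1-driven beta-lactamase reporter. After 5 hours at 37 degrees Celsius, CCF4 460nm/530nm emission ratio gave %Activity; AC50 values derived.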

[2] = molecular target: Cytochrome P450 1A2 (Homo sapiens) (UniProt P05177); test: p450-cyp1a2 (AID 410; calls by dose curve;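 also: -100% = full effect of reference inhibitor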); conditions: recombinant CYP1A2, luciferin-ME demethylation, luminescence; series mostly up to 11.4 µM
Cytochrome P450 1A2 (Homo sapiens), sequence (P05177 whole entry, looked up): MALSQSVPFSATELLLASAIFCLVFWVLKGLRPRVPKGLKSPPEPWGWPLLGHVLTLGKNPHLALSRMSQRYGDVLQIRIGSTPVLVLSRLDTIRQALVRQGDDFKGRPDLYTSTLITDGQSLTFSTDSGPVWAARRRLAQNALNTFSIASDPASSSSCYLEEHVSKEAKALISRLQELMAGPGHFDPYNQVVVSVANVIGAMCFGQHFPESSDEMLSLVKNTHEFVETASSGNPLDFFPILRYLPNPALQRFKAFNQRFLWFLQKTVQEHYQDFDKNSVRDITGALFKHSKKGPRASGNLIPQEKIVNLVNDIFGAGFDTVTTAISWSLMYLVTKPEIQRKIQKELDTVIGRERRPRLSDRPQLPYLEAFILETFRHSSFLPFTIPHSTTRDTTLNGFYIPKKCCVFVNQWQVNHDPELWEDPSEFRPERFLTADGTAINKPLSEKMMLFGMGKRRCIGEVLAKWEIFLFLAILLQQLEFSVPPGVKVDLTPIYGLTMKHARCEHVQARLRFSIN
How it was run: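 Human CYP1A2 (20nM) demethylated Luciferin-ME at its Km (100uM) in 100mM KPO4. After 10 min compound preincubation, NADPH regeneration ran the reaction 60 min at room temperature. Luciferin was read by luminescence, normalized to 57 uM furafylline.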

[3] = NFAT Signaling Pathway (AID 444; active = well fitted curve in either direction with a large enough effect, not every such curve was filed as active;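 also: carbachol stimulus at about its EC50 of 1 µM final; % is scaled to controls: 0 for no effect and ±100 for the full control effect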); conditions: Jurkat NFAT-bla M1, carbachol, beta-lactamase ratio, 5 h; at 7.69 µM (top of the series) unless noted
How it was run: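 Jurkat cells carrying an NFAT-driven β-lactamase reporter and co-transfected muscarinic M1 receptor were treated with compound plus carbachol (1 uM final, an EC50 level) for 5 h at 37 °C. CCF4 loading followed for 1 h at RT; 460/530 nm ratio gave %activity.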

[4] = molecular target: Mitogen-activated protein kinase 10 (Mus musculus) (UniProt Q61831); test: JNK3 AlphaScreen Assay (AID 530; active = well fitted curve in either direction with a large enough effect, not every such curve was filed as active;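 also: kinase came from lysate of stimulated human HepG2 cells; signal reports phosphorylation of biotinylated GST-cJun 1-79 at Ser73 with 10 µM ATP; % is scaled to controls: 0 for no effect and ±100 for the full control effect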); conditions: JNK3 lysate, c-Jun phosphorylation; series mostly up to 11.4 µM
How it was run: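 JNK3 came from HepG2 lysates pre-activated with IL-1beta and TNF-alpha and phosphorylated biotinylated GST-cJun (1-79) at 10 uM ATP, pH 7.6, room temperature. Compounds were titrated. AlphaScreen signal used anti-phospho-cJun (Ser73) antibody.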

[5] = molecular target: 3',5'-cyclic-AMP phosphodiesterase 4B (Homo sapiens) (UniProt Q07343); test: qHTS Assay for Inhibitors of PDE-IV (AID 607; active = well fitted activation curve with a large enough effect in the main read-out, with a control signal flat, not every such curve was filed as active; also: % of control where 0% means no effect); conditions: HEK293 ACTOne CNG channel cells, membrane potential fluorescence; series mostly up to 22.9 µM
3',5'-cyclic-AMP phosphodiesterase 4B (Homo sapiens), sequence (Q07343 whole entry, looked up): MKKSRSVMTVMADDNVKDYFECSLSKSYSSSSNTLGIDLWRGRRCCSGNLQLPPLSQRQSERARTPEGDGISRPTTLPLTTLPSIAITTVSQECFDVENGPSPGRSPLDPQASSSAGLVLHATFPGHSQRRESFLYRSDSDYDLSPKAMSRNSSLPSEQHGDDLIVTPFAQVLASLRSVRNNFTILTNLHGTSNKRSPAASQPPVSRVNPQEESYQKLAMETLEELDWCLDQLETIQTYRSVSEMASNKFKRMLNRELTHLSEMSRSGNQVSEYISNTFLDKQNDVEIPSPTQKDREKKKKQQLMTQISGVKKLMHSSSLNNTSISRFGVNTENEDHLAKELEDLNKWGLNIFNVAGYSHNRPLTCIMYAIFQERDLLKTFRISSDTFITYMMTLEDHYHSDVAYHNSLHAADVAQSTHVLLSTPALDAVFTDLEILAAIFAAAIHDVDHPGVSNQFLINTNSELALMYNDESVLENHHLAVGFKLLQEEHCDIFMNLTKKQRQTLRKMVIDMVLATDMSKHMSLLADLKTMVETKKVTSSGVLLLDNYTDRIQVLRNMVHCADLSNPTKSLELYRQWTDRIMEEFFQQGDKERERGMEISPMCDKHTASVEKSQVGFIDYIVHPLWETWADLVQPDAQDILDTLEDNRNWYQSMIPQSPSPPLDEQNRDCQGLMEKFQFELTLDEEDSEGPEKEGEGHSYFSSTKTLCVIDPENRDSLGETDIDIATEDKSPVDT
How it was run: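 ACTOne HEK293 cells carry a modified cAMP-gated CNG channel and express endogenous PDE4; plated 1000 cells/well, compounds up to 22.9 uM final. Membrane-potential dye fluorescence (ex 535/em 590) was read; parental cells received 10 uM forskolin + 100 uM RO 20-1724.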

[6] = molecular target: Cytochrome P450 2D6 (Homo sapiens) (UniProt P10635); test: qHTS Assay for Inhibitors and Substrates of Cytochrome P450 2D6 (AID 891); conditions: recombinant CYP2D6, luciferin-ME EGE luminescence; series mostly up to 11.4 µM;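 also: luciferin methyl ether substrate demethylated by CYP2D6 with NADPH regeneration; % is scaled to controls: 0 for no effect and ±100 for the full control effect; nearly all actives have a fitted effect of over 60% in size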
Cytochrome P450 2D6 (Homo sapiens), sequence (P10635 whole entry, looked up): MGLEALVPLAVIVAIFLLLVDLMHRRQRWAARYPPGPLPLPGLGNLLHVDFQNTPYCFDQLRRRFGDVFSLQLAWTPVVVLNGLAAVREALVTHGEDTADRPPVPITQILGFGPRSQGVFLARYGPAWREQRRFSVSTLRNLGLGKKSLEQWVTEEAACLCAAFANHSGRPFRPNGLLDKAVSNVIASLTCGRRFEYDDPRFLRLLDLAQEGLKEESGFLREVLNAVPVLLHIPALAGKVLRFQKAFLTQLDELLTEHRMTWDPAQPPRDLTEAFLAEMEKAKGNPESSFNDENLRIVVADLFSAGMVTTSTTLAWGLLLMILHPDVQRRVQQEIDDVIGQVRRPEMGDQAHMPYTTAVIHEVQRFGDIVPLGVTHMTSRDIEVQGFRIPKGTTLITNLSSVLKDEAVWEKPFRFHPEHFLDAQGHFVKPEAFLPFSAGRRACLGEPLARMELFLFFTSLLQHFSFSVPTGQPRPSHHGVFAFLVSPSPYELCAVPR
How it was run: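 Human CYP2D6 (5 nM) with 30 uM Luciferin-ME EGE (at Km) in 100 mM KPO4, compound preincubated 10 min, then NADPH regeneration system for 60 min at room temperature. Luciferin read by luminescence; normalized to 1.43 uM quinidine.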

[7] = molecular target: Cytochrome P450 2C19 (Homo sapiens) (UniProt P33261); test: qHTS Assay for Inhibitors and Substrates of Cytochrome P450 2C19 (AID 899); conditions: recombinant CYP2C19, luciferin-H EGE luminescence; series mostly up to 11.4 µM; also: % is scaled to controls: 0 for no effect and ±100 for the full control effect; nearly all actives have a fitted effect of over 60% in size
How it was run: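 Human CYP2C19 (5nM) with Luciferin-H EGE at 10uM (its KM) in 50mM KPO4 was preincubated with compound for 10 min at 37C. NADPH regeneration started a 60 min 37C reaction. Luciferin was read by luminescence, normalized to 57uM ketoconazole.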

[8] = Stat Signaling Pathway (AID 446; active = well fitted curve in either direction with a large enough effect, not every such curve was filed as active;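 also: ME-180 cervical cancer cells given 40 pM IL-6 alongside compound; SIE-controlled beta-lactamase reporter measured as 460/530 nm FRET emission ratio; % is scaled to controls: 0 for no effect and ±100 for the full control effect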); conditions: ME-180 SIE beta-lactamase reporter, IL-6 stimulated, 5 h; at 7.69 µM (top of the series) unless noted
How it was run: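 ME-180 SIE-bla cells; overnight plating; cpd + IL-6 40 pM, 5 h, 37 C; LiveBLAzer 2.5 h RT; 460/530 nm emission ratio. Normalized to 300 pM IL-6 and 125 nM JAK inhibitor controls.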

[9] = molecular target: Glucocorticoid receptor (Homo sapiens) (UniProt P04150); test: GR-GFP Redistribution (AID 450;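 active = compounds whose dose series gives a full or clear partial fitted curve of increased nuclear translocation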; also: potency is read from the fitted curve at half-maximal effect); conditions: U2OS GR-GFP nuclear translocation, laser cytometry, 2 h
Glucocorticoid receptor (Homo sapiens), sequence (P04150 whole entry, looked up, the tested form may be a part): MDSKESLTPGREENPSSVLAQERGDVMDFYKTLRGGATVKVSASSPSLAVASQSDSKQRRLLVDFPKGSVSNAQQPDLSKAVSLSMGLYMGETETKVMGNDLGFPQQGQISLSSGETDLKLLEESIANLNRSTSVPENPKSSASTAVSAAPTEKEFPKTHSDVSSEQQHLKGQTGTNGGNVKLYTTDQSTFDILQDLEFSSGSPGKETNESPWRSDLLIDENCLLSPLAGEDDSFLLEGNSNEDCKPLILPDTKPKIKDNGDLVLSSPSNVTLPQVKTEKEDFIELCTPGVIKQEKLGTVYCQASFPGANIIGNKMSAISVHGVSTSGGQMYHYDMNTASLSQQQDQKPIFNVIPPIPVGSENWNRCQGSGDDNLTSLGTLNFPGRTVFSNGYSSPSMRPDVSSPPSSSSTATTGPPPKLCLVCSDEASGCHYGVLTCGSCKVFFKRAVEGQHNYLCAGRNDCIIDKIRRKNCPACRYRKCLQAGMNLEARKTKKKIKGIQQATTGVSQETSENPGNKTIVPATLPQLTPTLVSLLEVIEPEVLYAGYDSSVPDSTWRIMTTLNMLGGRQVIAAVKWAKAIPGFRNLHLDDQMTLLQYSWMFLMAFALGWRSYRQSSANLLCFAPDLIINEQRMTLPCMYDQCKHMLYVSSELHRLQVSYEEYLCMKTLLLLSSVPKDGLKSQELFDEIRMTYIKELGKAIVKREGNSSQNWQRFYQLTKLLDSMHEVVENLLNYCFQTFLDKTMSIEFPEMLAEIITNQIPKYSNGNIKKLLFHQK

[10] = molecular target: Glucocorticoid receptor (Homo sapiens) (UniProt P04150); test: GR-EFC Redistribution (AID 451; calls by dose curve; also: potency is read from the fitted curve at half-maximal effect); conditions: CHO-K1 GR-EFC translocation, beta-gal luminescence, 2 h
How it was run: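 CHO-K1 cells stably expressing nuclear-localized β-gal enzyme acceptor and GR fused C-terminally to the enzyme donor fragment; ligand-driven nuclear translocation restores β-gal by complementation. Compounds titrated up to 46 uM final, 2 h at 37 °C; luminescence read.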

[11] = molecular target: Guanine nucleotide-binding protein G(i) subunit alpha-1 (Homo sapiens) (UniProt P63096); test: qHTS Assay for Inhibitors of RGS12 GoLoco Motif Activity (Green Fluorophore) (AID 879); conditions: Galphai1/FITC-RGS12 GoLoco peptide, fluorescence polarization; series mostly up to 57.1 µM;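 also: 0% = labeled peptide with Gαi1 and full inhibition = labeled peptide alone without protein; negative values mean loss of peptide binding seen as reduced polarization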
Guanine nucleotide-binding protein G(i) subunit alpha-1 (Homo sapiens), sequence (P63096 whole entry, looked up): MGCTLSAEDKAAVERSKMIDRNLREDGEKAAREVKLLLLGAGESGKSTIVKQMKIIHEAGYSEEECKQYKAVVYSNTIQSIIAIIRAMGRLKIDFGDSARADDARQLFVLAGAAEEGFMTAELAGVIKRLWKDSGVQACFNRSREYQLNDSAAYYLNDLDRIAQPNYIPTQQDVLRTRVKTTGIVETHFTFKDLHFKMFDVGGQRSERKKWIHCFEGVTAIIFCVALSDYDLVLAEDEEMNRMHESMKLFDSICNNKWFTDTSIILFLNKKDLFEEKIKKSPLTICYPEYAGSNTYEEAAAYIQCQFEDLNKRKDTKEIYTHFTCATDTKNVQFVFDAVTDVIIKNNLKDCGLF
How it was run: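 Fluorescence polarization assay: 50 nM Gαi1 with 10 nM FITC-labeled RGS12 GoLoco peptide in 10 mM Tris pH 7.5, 150 mM NaCl, 0.1 mM GDP, 0.05% NP40, 10 min at room temperature with compound.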

[12] = qHTS Assay for Identification of Small Molecule Agonists for Thrombopoietin (TPO) Signaling Pathway (AID 917); conditions: TPO signaling pathway reporter cells, agonist qHTS, stimulated with TPO at its EC50; series mostly up to 38.5 µM; also: % is scaled to controls: 0 for no effect and ±100 for the full control effect
How it was run: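 Murine Ba/F3 cells expressing human TPO receptor and GPIIb-promoter luciferase, IL-3-starved overnight, given compound plus TPO at 26 pM (EC50). After 24 h at 37 C, 5% CO2, luminescence read.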

[13] = molecular target: Pyruvate kinase (Leishmania mexicana) (UniProt Q27686); test: qHTS Validation Assay for Inhibitors of Leishmania Mexicana Pyruvate Kinase (AID 945);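 also: 0% = DMSO only neutral control wells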; conditions: purified L. mexicana pyruvate kinase, enzyme activity, E451W mutant enzyme; series mostly up to 57.5 µM
Pyruvate kinase (Leishmania mexicana), sequence (Q27686 2-499 E452W): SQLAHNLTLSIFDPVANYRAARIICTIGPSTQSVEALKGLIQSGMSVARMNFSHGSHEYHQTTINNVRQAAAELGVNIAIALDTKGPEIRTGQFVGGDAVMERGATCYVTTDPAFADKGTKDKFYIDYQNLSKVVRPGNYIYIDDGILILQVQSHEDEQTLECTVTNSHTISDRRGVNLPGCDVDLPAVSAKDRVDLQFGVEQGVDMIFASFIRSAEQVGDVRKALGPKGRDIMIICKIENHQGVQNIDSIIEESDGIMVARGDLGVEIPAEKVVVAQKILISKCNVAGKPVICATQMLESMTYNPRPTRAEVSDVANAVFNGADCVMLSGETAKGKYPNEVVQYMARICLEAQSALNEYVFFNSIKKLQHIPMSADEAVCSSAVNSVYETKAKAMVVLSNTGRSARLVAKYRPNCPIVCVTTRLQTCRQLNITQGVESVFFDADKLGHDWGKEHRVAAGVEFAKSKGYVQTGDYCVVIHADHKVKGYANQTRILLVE
How it was run: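 qHTS eight-point titrations against 0.2 nM LmPYK (E451W) in imidazole buffer pH 7.2 with 0.5 mM PEP, 0.1 mM ADP; 1 h, room temperature. Readout: PKLight luminescence, normalized to neutral DMSO wells.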

[14] = molecular target: Pyruvate kinase PKM (Homo sapiens) (UniProt P14618); test: qHTS Assay for Activators of Human Muscle Pyruvate Kinase (AID 954; active = well fitted curve in the direction sought with a large enough effect, not every such curve was filed as active;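 also: 0% = uninhibited enzyme and -100% = no enzyme or full thiadiazolimine inhibition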); conditions: purified human muscle pyruvate kinase, luciferase-coupled luminescence, 1 h; series mostly up to 57.5 µM
Pyruvate kinase PKM (Homo sapiens), sequence (P14618 whole entry, looked up): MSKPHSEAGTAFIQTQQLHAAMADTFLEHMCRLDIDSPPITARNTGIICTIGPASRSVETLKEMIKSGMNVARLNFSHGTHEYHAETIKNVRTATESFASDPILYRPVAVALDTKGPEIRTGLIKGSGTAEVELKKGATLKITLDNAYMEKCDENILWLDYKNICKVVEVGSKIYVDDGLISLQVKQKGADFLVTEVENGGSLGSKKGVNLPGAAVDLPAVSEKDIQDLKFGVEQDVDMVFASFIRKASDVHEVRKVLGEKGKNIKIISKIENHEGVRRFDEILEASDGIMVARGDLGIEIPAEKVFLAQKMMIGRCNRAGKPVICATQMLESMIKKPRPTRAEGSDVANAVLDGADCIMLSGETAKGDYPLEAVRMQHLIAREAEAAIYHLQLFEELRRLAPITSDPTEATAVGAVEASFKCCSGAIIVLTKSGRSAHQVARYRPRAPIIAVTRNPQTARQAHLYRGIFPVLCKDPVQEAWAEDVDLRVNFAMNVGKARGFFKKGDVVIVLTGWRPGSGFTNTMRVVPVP
How it was run: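 Luminescence from a luciferase ATP-detection/stop reagent reported PKM2 activity. Reactions contained 0.1 nM purified human enzyme, 0.5 mM PEP, 0.1 mM ADP and 7 mM MgCl2 at pH 7.2, run 1 h at RT.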

[15] = molecular target: Alpha-galactosidase A (Homo sapiens) (UniProt P06280); test: Counterscreen for Glucocerebrosidase Inhibitors: qHTS Assay for Human alpha-Galactosidase at pH 4.5 (AID 992); conditions: purified enzyme, fluorogenic substrate; series mostly up to 76.9 µM; also: 0% is about no effect
Alpha-galactosidase A (Homo sapiens), sequence (P06280 whole entry, looked up): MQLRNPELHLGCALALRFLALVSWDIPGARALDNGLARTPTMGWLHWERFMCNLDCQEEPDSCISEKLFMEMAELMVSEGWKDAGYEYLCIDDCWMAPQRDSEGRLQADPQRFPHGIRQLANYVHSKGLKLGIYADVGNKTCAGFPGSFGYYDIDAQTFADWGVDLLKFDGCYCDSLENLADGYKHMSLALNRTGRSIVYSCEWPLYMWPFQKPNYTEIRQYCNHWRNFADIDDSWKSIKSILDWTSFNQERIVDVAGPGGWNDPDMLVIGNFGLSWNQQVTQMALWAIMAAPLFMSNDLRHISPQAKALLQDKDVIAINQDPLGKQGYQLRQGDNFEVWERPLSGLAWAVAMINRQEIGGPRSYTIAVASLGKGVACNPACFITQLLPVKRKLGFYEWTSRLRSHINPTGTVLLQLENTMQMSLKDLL
How it was run: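 Enzyme at 2 nM final was combined with compound (0.7 nM to 77 uM) and 80 uM 4-methylumbelliferyl alpha-D-galactopyranoside in 50 mM citric acid, 0.005% Tween-20, pH 4.5. After 20 min at room temperature, fluorescence was read (Ex 365/Em 440 nm); AC50 came from Hill fits.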

[16] = molecular target: alpha-glucosidase (Oryza sativa, rice) (UniProt Q653V4); test: Counterscreen for Glucocerebrosidase Inhibitors: qHTS Assay for Rice alpha-Glucosidase at pH 5.0 (AID 997); conditions: rice alpha-glucosidase enzyme activity; series mostly up to 76.9 µM;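 also: 0% = full activity with enzyme and -100% = basal without enzyme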
How it was run: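 Rice alpha-glucosidase (4 nM final) with 400 uM 4-methylumbelliferyl-alpha-D-glucopyranoside in citrate buffer pH 5.0, 20 min at room temperature, stopped at pH 10; fluorescence 365/440 nm, compounds 0.7 nM–77 uM, AC50 from Hill fits.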

[17] = molecular target: Muscarinic acetylcholine receptor M1 (Rattus norvegicus) (UniProt P08482); test: qHTS Assay for Antagonists of Acetylcholine Muscarinic M1 Receptor: Kinetic Measurement of Intracellular Calcium Response (AID 943); conditions: M1-expressing cells, kinetic intracellular calcium fluorescence; series mostly up to 35.3 µM;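 also: Fluo-4 calcium signal as peak divided by basal fluorescence over 4 min; nearly all actives have a fitted effect of over 75% in size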
Muscarinic acetylcholine receptor M1 (Rattus norvegicus), sequence (P08482 whole entry, looked up): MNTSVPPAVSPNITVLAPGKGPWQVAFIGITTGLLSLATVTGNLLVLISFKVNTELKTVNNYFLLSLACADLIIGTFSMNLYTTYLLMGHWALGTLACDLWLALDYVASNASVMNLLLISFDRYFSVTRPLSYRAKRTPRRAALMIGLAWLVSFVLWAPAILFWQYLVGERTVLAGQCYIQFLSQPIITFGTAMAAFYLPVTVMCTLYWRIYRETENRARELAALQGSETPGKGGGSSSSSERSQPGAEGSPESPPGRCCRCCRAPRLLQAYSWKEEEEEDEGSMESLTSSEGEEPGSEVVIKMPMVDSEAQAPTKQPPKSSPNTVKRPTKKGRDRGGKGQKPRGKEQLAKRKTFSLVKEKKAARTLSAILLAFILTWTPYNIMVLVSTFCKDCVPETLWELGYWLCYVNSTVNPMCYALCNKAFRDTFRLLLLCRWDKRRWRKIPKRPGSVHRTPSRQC
How it was run: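 CHO cells stably expressing rat M1 were loaded with no-wash Fluo-4 dye for 1 h at 37C, pre-incubated 10 min with compound, then challenged with EC80 carbachol (100 nM final); kinetic calcium read 4 min, peak/basal ratio.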

[18] = molecular target: Muscarinic acetylcholine receptor M1 (Rattus norvegicus) (UniProt P08482); test: qHTS Assay for Antagonists of Acetylcholine Muscarinic M1 Receptor: Measurement of IP-One Response (AID 944); conditions: CHO-M1 cells, IP-One HTRF, antagonist mode; series mostly up to 46.1 µM; also: nearly all actives have a fitted effect of over 75% in size
How it was run: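 CHO cells expressing rat M1 receptor, recovered overnight, were pre-incubated 10 min with compound, then stimulated 30 min with carbachol at EC80 (200 nM) in LiCl-containing buffer, pH 7.4. IP1 accumulation was read by HTRF (620/665 nm).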

CCc1cccc2c3c([nH]c12)[C@](CC)(CC(=O)O)OCC3
inactive: activity change, negative = inhibition [1] 6.07% [at 38 µM] | Potency [2] | activity change, negative = inhibition [3] -5.71% [at 38 µM] | Potency [4] | Potency [5] | Potency [6] | Potency [7]

Nc1nc(N)c2nc(CNc3ccc(C(=O)N[C@H](CCC(=O)O)C(=O)O)cc3)cnc2n1
inactive: activity change, negative = inhibition [1] 1.47% [at 38 µM] | activity change, negative = inhibition [3] 13.5% [at 38 µM] | activity, negative = inhibition [8] -0.643% [at 38 µM] | Potency [9] > 46 µM | Potency [10] > 46 µM | Potency [4] | Potency [5] | outcome [11] | outcome [12] | outcome [13] | outcome [14] | outcome [15] | Potency [16]

COc1cc2c(cc1O)CC[C@@H]1[C@@H]2CC[C@@]2(C)[C@H](O)CC[C@H]12
inactive: activity change, negative = inhibition [1] -4.01% [at 38 µM] | activity change, negative = inhibition [3] -2.76% [at 38 µM] | activity, negative = inhibition [8] -17.5% [at 38 µM] | Potency [9] > 46 µM | Potency [10] > 46 µM | Potency [4] | Potency [5] | outcome [11] | Potency [17] | Potency [18] | outcome [13] | outcome [14] | outcome [15] | Potency [16]

CCCC(c1cc(C(C)(C)C)c(O)cc1C)c1cc(C(C)(C)C)c(O)cc1C
inactive: activity change, negative = inhibition [1] 28.1% | activity change, negative = inhibition [2] -12.3% [at 2.29 µM] | activity, negative = inhibition [8] 4.1% | Potency [9] > 46 µM | Potency [10] > 9.22 µM | Potency [4] | Potency [5]

CN1[C@@H]2CC[C@H]1CC(NC(=O)c1nn(C)c3ccccc13)C2 (some centres undefined)
inactive: activity change, negative = inhibition [1] -1.02% [at 38 µM] | Potency [2] | Potency [9] > 46 µM | Potency [10] > 46 µM | Potency [4] | Potency [5] | outcome [11] | outcome [12] | Potency [18] | outcome [13] | outcome [14] | outcome [15] | Potency [16]
